Only some compounds are listed: those with a hit (about 12% of all), similar ones and a draw of the others.
Sm TGR block: qHTS Assay for the Inhibitors of Schistosoma Mansoni Peroxiredoxins; 360,000 tested, 3% active; Schistosoma mansoni thioredoxin glutathione reductase (TGR), Q962Y6; AID 485364, 2010; Potency, µM (highest dose often 114 µM), for the others: top-dose activity change, negative = inhibition, hits mostly inhibitors; purified TGR, DTNB reduction, TNB absorbance 405 nm; note: % is set by controls: 0 for no effect and ±100 for the full control effect; nearly all actives have a fitted effect of over 60% in size
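TGR 20 nM + NADPH 100 uM (dispensed conc.), cpd preinc 15 min RT; start with NADPH (500 uM addition) then DTNB (15 mM addition). Kinetic TNB absorbance, 405 nm filter. Four-parameter Hill fit across titration.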
Pf growth 48h: Primary qHTS for delayed death inhibitors of the malarial parasite plastid, 48 hour incubation; Potency, µM (highest dose often 28.7 µM), without a hit: at the highest dose activity change, negative = inhibition, usual class: inhibitors; P. falciparum luciferase growth in erythrocytes, 48 h; AID 504832, 2011; 310,000 tested, 5.9% active; note: % is set by controls: 0 for no effect and ±100 for the full control effect
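Growth was read as firefly luciferase luminescence after a 48 h, 37 C, 5% CO2 exposure of compounds to reporter-bearing P. falciparum cultures (0.1% parasitemia, 2% hematocrit final) in Albumax-supplemented RPMI 1640.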
SARS PLpro yeast: qHTS of Yeast-based Assay for SARS-CoV PLP; S. cerevisiae expressing SARS-CoV PLpro, growth rescue; Potency, µM (titrated, usually from 32.9 µM), for inactives: at the top dose activity, positive = growth rescue, actives largely listed as activators; 330,000 tested, 0.19% active; calls by dose curve; note: 0% is about no effect; nearly all actives have a fitted effect of over 55% in size
Pf growth 96h: Primary qHTS for delayed death inhibitors of the malarial parasite plastid, 96 hour incubation; P. falciparum luciferase reporter growth, 96 h; AID 504834, 2011; Potency, µM (highest dose often 28.7 µM), inactives show at the highest dose activity change, negative = inhibition, usual class: inhibitors; 320,000 tested, 6.9% active; note: % is set by controls: 0 for no effect and ±100 for the full control effect
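Readout is luminescence from an integrated firefly luciferase in P. falciparum. Red cells, 2% hematocrit and 0.05% parasitemia final, were cultured with compound through two parasite generations (96 hours) at 37 C, 5% CO2.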
The depositor's hits bear a star; ? = inconclusive; . = not tested or not shown; [ ] = remark or other dose. Unless noted, calls come from the whole dose curve; as a rule, active = well fitted curve in the direction sought with a large enough effect; inconclusive = small, poorly fitted or top-dose-only effect, or another doubt; inactive = no such curve, though single readings can be large; an effect the other way counts as inactive or inconclusive. Potency is the fitted concentration of half-maximal effect.

SMILES | Sm TGR block | Pf growth 48h | SARS PLpro yeast | Pf growth 96h
Cn1c(CCC(=O)Nc2cc(S(C)(=O)=O)ccc2Cl)nc2cc(S(=O)(=O)N3CCOCC3)ccc21 | -4.7% | 0.4% | 0.7% | -4.0%
O=S(=O)(c1ccc(Cl)cc1)c1nnn2c1nc(NCc1ccccc1)c1sccc12 | -2.0% | . | . | .
Cc1cc(Cl)ccc1-n1c(CCC(=O)O)ccc1-c1cccs1 | 28.2µM* | . | . | .
COc1ccccc1C(=O)NCC(c1cccs1)N1CCc2ccccc21 (configuration not stated) | -7.4% | 11.7µM* | 0.5% | 3.7µM*
O=C(CSc1nnc(-c2cccs2)n1C1CC1)NC1CCS(=O)(=O)C1 (configuration not stated) | -1.6% | -12.2% | -2.0% | -28.2%
CC(C)NC(=O)c1ccc2c(=O)n(CC3CCCO3)c(=S)[nH]c2c1 (configuration not stated) | 0.9% | -15.7% | 0.3% | 9.28µM*
Cc1ccc(S(=O)(=O)N2CCCCC2)cc1C(=O)NCCN1CCOCC1 | -3.0% | 16.6% | 6.5% | -6.7%
CCOC(=O)Cc1csc(SCC(=O)NC2CCS(=O)(=O)C2)n1 (configuration not stated) | -13.5% | ? | -8.5% | 11.5%
NS(=O)(=O)c1ccc(-c2ccc(C=C3C(=O)NC(=S)NC3=O)o2)cc1 | 2.24µM* | -13.2% | 0.9% | ?
Cc1cccc(C)c1NC(=O)CCS(=O)(=O)c1ccc(Br)cc1 | 0.7% | -8.0% | 0.0% | 31.1%
Cc1c(C(c2ccc(O)cc2)c2c(C)n(C)n(-c3ccccc3)c2=O)c(=O)n(-c2ccccc2)n1C | -11.1% | 2.3% | 0.8% | 0.0%
CCC1CCc2c(sc3nc(SCC(=O)NCc4ccco4)n(-c4ccccc4)c(=O)c23)C1 (configuration not stated) | 0.0% | 11.7µM* | -5.7% | -27.6%
CS(=O)(=O)Nc1cccc(C2=NN(S(=O)(=O)c3ccccc3)C(c3ccco3)C2)c1 (configuration not stated) | 20µM* | -25.8% | 1.7% | -0.9%
COc1cccc(-c2nc(SCc3cc(=O)c4ccc(C)c(C)c4[nH]3)n[nH]2)c1 | 15.7% | . | . | .
C=C(C)CSc1nc2sc3c(c2c(=O)n1C1CCCCC1)CCN(C)C3 | -22.2% | 1.47µM* | 0.1% | 1.04µM*
CCOC(=O)NC(NC(=S)Nc1ccc(OC)cc1)C(Cl)(Cl)Cl (configuration not stated) | -9.3% | -18.0% | -14.0% | ?
COc1ccc2c(c1)[C@H]1[C@H](CO2)[C@H](c2ccccc2)[C@]2(C)C(=O)Nc3ccccc3C(=O)N12 | ? | ? | 4.0% | ?
CN1CCN(c2ccc(S(=O)(=O)N3CCCCC3)cc2NC(=O)CCc2ccccc2)CC1 | 0.2% | 9.28µM* | 3.1% | ?
C[C@@H](CN1C2=NC[C@H](C)N2C[C@H]1Cc1ccc(O)cc1)NC(=O)CCC1CCCCC1 | ? | -14.5% | 0.6% | ?
CCc1cc(=O)oc2c3c(cc(OCC(=O)NCc4cccnc4)c12)OC(C)(C)CC3 | -12.9% | 9.28µM* | 9.9% | ?
C/C(=N\Nc1nc(C)cc(-c2ccccc2)n1)c1ccc(C)o1 | -1.4% | 13.1µM* | 14.4% | 1.04µM*
Cc1c(OCc2ccccc2)c(=O)ccn1Cc1ccc(F)cc1 | 3.6% | ? | -4.2% | 2.33µM*
Cc1cccc(OCC(=O)Nc2cc(S(=O)(=O)N3CCOCC3)ccc2N2CCCC2)c1C | 2.8% | 4.15µM* | -2.2% | 7.38µM*
CCOc1ccccc1OCCCC(=O)N1CCN(S(=O)(=O)c2ccc(C)cc2)CC1 | -10.9% | ? | 0.0% | ?
O=C(CCCCn1c(=O)c2ccccc2n(Cc2cccc(Cl)c2)c1=O)NCc1ccc2c(c1)OCO2 | -4.9% | . | . | .
SMILES | Sm TGR block | Pf growth 48h | SARS PLpro yeast | Pf growth 96h
FC(F)(F)Oc1ccc(Nc2nc(N3CCOCC3)nc(N3CCOCC3)n2)cc1 | 4.2% | ? | 1.1% | 11.7µM*
O=C(Cn1c(SCCOc2ccccc2Cl)nc2ccccc21)N1CCOCC1 | 9.4% | . | . | .
CC(=O)OC(C(=O)N1CCN(c2ccc(F)cc2)CC1)c1ccccc1 (configuration not stated) | -2.5% | 31.9% | ? | 11.7µM*
O=C(CSc1nnc(CNC(=O)c2c(F)cccc2F)o1)NCc1ccccc1Cl | 1.5% | -2.7% | 2.5% | 4.4%
O=[N+]([O-])c1ccc2c(OCc3nnc(-c4ccccc4Br)o3)ncnc2c1 | 0.6% | ? | -0.4% | 9.28µM*
Cc1ccc(SC(C)C(=O)N2CCN(c3ccccc3)CC2)cc1 (configuration not stated) | -16.3% | 26.9% | 17.5% | 8.28µM*
CCOc1cccc2cc(C(N)=O)c(=N)oc12 | -13.2% | 18.4% | 0.2% | 1.7%
CC(Oc1ccc([N+](=O)[O-])cc1)C(=O)NCC1CCCO1 (configuration not stated) | -27.6% | 11.0% | -0.4% | -16.7%
O=C(O)c1nn(CCSc2ccccc2F)c(=O)c2ccccc12 | 9.1% | 37.1% | 0.3% | 55.9%
COC(=O)C1=CN(C2CC2)C=C(C(=O)OC)C1c1ccc(C(=O)OC)cc1 | 1.0% | ? | -15.1% | 224.7%
COc1ccc(Br)cc1C(=O)Nc1cccc(C)c1 | 6.9% | . | -0.1% | ?
O=C(N/N=C/c1ccc([N+](=O)[O-])o1)C(O)c1ccccc1 (configuration not stated) | 44.7µM* | ? | 0.1% | ?
COc1cc(CN(C(=O)c2ccccc2F)C2CCS(=O)(=O)C2)cc(OC)c1OC (configuration not stated) | 5.8% | . | . | .
CCCn1c(-c2ccc(OC)cc2)nc2nc3ccccc3nc21 | 6.3% | 9.1% | -8.1% | 3.7µM*
Fc1ccc(NC(=S)Nc2cccnc2)c(F)c1F | 14.1µM* | -12.4%[5.75 µM] | -0.3% | 16.6%
COc1ccccc1NC(=O)c1ccc(C(=O)c2ccccc2)o1 | 15.4% | ? | -1.3% | -25.6%
CCCCC(=O)NC(c1ccccc1Cl)c1ccc2cccnc2c1O (configuration not stated) | 0.0% | 2.33µM* | ? | 119.9%
CCc1ccc(NC(=O)C(=O)NCCc2csc(-c3ccc(C(F)(F)F)cc3)n2)cc1 | -2.6% | . | . | .
COc1cc2nc(N(CCCN(C)C)C(=O)c3ccc(S(=O)(=O)N4CCc5ccccc54)cc3)sc2cc1OC | -24.7% | ? | -2.9% | ?
COc1ccc(NC(=O)c2c(NCc3cccs3)sc3c2CCCCC3)c(OC)c1 | 5.62µM* | . | . | .
O=C(c1cccs1)N1CCN(c2nc3c(F)cc(F)cc3s2)CC1 | -0.2% | -7.2% | -4.5% | ?
O=C(CCC1CCCCC1)NCCN1C2=NC[C@H](Cc3ccccc3)N2C[C@H]1Cc1ccc(O)cc1 | -34.9% | ? | 0.8% | 4.65µM*
Cn1cnnc1SCC(=O)c1cc2ccccc2oc1=O | 8.91µM* | 4.6% | 0.8% | 8.8%
O=C(NC(=S)Nc1ccccc1)c1csnn1 | 14.1µM* | -2.6% | -7.6% | ?
COc1ccc(N(Cc2ccccc2)C(=O)c2nc(S(C)(=O)=O)ncc2Cl)cc1 | 5.62µM* | . | . | .
Cc1c(NC(=O)NCCN2C(=O)C3C4C=CC(C4)C3C2=O)c(=O)n(-c2ccccc2)n1C (configuration not stated) | -15.4% | . | 3.3% | 14.7µM*
O=C(CSC1=NS(=O)(=O)c2ccccc2N1)Nc1nccs1 | -11.5% | ? | -0.5% | 14.3%

Bioassay records deposited in PubChem by National Center for Advancing Translational Sciences (NCATS).
